Results: PubChem BioAssay AID890 (National Center for Advancing Translational Sciences (NCATS), 2007)

test: Confirmation Concentration-Response Assay for Epigenetic Modulators; conditions: murine C127i cells, silenced GFP reporter derepression, imaging; series mostly up to 46 µM; GFP activation: at the top concentration; active = well fitted activation curve with a large enough effect; inactive = flat fitted curve, though single readings scatter
Excerpt: NIH Molecular Libraries Screening Centers Network [MLSCN] NIH Chemical Genomics Center [NCGC] MLSCN Grant: 1 X01 MH079860-01 Assay Provider: Elisabeth D. Martinez, University of Texas SW Medical Center NCGC Assay Overview: The Locus Derepression assay detects the derepression of a GFP reporter that is stably integrated in a region of the genome of murine c127i mammary cells that is presumably silenced. GFP transcription in this construct is controlled by a CMV promoter, which normally is strong and constitutively active. However, this line was selected for lack of constitutive expression of the GFP protein. GFP production can be induced by incubating the cells with histone deacetylase or DNA methyltransferase inhibitors. Compounds that cause derepression of the locus to express GFP are identified by enumerating GFP positive cells using a laser-scanning microplate cytometer.
NCGC Assay Protocol Summary: Two hundred and fifty cells in 5 uL per well were dispensed into black, clear-bottom 1536-well plates. Twenty-three nL compound was transferred to the assay plate and cells were incubated 30 hours at 37 C. Medium was removed, cells were washed two times with PBS, and GFP-positive cells were enumerated as fluorescent objects between the sizes of 20 to 120 um width and depth using a laser-scanning microplate imager (Acumen Explorer Ex3, TTP Labtech) Keywords: NIH Roadmap, MLSCN, MLI, MLSMR, qHTS, NCGC, qHTS, HDAC, DNMT, HAT, DNA methyltransferases, histone acetyl transferases, histone deacetylases

GFP activation, inactive:
c1ccc(Nc2nc(Nc3ccccc3)nc(-n3cccn3)n2)cc1 2%
COc1ccc(NC(c2ccccn2)c2ccc3cccnc3c2O)cc1 (centres undefined) 1.5%
COc1ccc(C(=O)NC(c2ccco2)c2cc(Cl)c3cccnc3c2O)cc1 (centres undefined) 1.5%
Cc1cc(C)n(-c2nc(NC(C)(C)C)nc(NC(C)(C)C)n2)n1 3%
